# Source: ChEMBL document CHEMBL1961873, “Compounds: GSK PKIS; Assays: Nanosyn kinase panel” (2012)
# How the values were obtained:
# [1] = target: T1, Serine/threonine-protein kinase TBK1 (Homo sapiens) (UniProt Q9UHD2); settings: at 1 µM;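 further: values are mean inhibition of TBK1, screened as part of the GSK published kinase inhibitor set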
# T1 sequence (whole entry): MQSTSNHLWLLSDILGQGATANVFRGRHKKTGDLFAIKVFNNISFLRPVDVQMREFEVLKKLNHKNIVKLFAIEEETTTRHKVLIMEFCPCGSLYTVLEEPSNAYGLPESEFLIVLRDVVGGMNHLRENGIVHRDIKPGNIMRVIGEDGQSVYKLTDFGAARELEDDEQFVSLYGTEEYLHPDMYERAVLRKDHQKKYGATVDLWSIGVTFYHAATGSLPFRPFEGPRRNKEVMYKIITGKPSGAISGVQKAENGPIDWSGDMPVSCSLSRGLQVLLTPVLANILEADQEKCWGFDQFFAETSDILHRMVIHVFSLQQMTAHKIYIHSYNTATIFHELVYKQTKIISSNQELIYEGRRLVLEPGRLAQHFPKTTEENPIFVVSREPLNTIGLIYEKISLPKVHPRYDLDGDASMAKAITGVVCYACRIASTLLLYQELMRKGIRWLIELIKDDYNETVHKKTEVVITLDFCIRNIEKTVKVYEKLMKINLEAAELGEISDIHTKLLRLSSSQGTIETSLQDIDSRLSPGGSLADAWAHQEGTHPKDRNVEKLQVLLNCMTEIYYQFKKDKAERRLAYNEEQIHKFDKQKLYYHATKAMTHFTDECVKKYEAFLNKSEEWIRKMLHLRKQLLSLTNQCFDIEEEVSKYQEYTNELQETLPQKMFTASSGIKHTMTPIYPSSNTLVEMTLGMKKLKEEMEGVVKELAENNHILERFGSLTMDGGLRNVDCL
# [2] = target: T2, Testis-specific serine/threonine-protein kinase 1 (Homo sapiens) (UniProt Q9BXA7); settings: at 0.1 µM
# T2 sequence (whole entry): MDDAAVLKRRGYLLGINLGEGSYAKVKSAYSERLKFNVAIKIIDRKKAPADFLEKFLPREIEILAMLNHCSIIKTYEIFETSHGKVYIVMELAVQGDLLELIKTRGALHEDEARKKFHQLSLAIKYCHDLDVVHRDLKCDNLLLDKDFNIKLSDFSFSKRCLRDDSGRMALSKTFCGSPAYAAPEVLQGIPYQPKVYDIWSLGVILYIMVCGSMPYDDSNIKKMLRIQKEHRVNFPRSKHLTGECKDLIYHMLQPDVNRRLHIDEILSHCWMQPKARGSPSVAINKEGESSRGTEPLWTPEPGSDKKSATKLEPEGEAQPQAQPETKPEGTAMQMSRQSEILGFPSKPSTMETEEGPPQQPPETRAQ
# [3] = target: T2, Testis-specific serine/threonine-protein kinase 1 (Homo sapiens); settings: at 1 µM
# [4] = target: T3, Testis-specific serine/threonine-protein kinase 2 (Homo sapiens) (UniProt Q96PF2); settings: at 0.1 µM
# T3 sequence (whole entry): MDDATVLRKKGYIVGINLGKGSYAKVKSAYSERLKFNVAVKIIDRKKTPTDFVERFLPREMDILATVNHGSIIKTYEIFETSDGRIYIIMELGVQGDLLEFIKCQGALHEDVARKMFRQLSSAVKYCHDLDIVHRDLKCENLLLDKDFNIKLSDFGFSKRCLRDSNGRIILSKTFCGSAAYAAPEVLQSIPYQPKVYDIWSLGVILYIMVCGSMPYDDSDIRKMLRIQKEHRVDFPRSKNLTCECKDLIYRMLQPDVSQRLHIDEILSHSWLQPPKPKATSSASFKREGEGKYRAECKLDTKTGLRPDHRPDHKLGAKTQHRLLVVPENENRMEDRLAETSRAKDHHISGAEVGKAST
# [5] = target: T3, Testis-specific serine/threonine-protein kinase 2 (Homo sapiens); settings: at 1 µM
# [6] = target: Casein kinase I isoform alpha (Homo sapiens) (UniProt P48729); settings: at 0.1 µM
# [7] = target: Casein kinase I isoform alpha (Homo sapiens) (UniProt P48729); settings: at 1 µM
# [8] = target: Casein kinase I isoform gamma-1 (Homo sapiens) (UniProt Q9HCP0); settings: at 0.1 µM
# [9] = target: Casein kinase I isoform gamma-1 (Homo sapiens) (UniProt Q9HCP0); settings: at 1 µM
# [10] = target: Casein kinase I isoform gamma-2 (Homo sapiens) (UniProt P78368); settings: at 0.1 µM
# [11] = target: Casein kinase I isoform gamma-2 (Homo sapiens) (UniProt P78368); settings: at 1 µM
# [12] = target: Casein kinase I isoform gamma-3 (Homo sapiens) (UniProt Q9Y6M4); settings: at 0.1 µM
# [13] = target: Casein kinase I isoform gamma-3 (Homo sapiens) (UniProt Q9Y6M4); settings: at 1 µM
# [14] = target: Cyclin-dependent kinase 1 (Homo sapiens) (UniProt P06493); settings: at 0.1 µM
# [15] = target: Cyclin-dependent kinase 1 (Homo sapiens) (UniProt P06493); settings: at 1 µM
# [16] = target: Cyclin-dependent kinase 2 (Homo sapiens) (UniProt P24941); settings: at 0.1 µM
# [17] = target: Cyclin-dependent kinase 2 (Homo sapiens) (UniProt P24941); settings: at 1 µM
# [18] = target: Cyclin-dependent kinase 2 (Homo sapiens) (UniProt P24941); settings: at 0.1 µM; remark: listed apart in the source
# [19] = target: Cyclin-dependent kinase 2 (Homo sapiens) (UniProt P24941); settings: at 1 µM; remark: listed apart in the source
# [20] = target: CDK3/Cyclin E (Homo sapiens) (UniProt P24864+Q00526); settings: at 0.1 µM;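 further: reported percentages are mean inhibition values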
# Sequence of CDK3/Cyclin E (Homo sapiens) (P24864 whole entry, looked up): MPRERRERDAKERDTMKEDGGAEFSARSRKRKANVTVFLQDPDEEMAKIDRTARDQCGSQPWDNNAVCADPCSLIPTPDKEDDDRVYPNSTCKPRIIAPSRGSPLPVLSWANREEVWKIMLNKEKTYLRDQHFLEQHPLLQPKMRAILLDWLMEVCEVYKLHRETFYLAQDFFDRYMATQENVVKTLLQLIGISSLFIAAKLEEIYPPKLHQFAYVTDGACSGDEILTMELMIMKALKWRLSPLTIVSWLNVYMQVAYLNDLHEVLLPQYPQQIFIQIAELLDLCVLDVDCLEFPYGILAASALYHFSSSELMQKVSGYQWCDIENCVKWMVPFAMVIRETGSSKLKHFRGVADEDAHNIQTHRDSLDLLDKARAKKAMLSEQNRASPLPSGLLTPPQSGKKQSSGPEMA
# Sequence of CDK3/Cyclin E (Homo sapiens) (Q00526 whole entry, looked up): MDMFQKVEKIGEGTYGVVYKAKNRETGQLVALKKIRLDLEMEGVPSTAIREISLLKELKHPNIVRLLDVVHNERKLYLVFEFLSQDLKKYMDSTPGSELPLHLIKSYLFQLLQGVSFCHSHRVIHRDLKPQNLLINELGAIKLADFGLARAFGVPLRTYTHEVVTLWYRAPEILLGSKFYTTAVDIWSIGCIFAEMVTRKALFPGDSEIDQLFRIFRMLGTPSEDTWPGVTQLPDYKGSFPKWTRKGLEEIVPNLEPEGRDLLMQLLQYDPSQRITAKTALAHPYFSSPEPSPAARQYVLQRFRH
# Sequence of Casein kinase I isoform gamma-2 (Homo sapiens) (P78368 whole entry, looked up, canonical isoform): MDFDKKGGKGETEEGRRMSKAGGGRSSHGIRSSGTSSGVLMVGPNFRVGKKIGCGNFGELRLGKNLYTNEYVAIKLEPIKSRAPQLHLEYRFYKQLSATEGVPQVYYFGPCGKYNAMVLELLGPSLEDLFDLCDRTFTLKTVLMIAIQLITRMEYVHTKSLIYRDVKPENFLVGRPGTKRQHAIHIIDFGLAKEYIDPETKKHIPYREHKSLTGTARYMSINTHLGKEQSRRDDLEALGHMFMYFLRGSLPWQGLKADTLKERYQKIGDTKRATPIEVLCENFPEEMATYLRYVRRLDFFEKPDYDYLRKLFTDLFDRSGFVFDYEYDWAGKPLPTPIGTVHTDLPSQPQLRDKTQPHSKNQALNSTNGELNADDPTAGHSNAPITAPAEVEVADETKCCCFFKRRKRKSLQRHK
# Sequence of Casein kinase I isoform alpha (Homo sapiens) (P48729 2-337 limits assumed): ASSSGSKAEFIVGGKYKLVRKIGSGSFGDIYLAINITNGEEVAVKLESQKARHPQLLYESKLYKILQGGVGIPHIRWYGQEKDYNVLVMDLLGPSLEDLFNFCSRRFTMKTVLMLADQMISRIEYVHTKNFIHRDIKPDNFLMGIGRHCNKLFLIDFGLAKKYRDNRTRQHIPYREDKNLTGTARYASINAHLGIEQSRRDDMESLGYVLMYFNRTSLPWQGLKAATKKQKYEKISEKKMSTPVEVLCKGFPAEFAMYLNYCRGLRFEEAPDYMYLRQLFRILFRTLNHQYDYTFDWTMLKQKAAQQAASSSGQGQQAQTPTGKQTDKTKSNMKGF
# Sequence of Cyclin-dependent kinase 1 (Homo sapiens) (P06493 whole entry, looked up): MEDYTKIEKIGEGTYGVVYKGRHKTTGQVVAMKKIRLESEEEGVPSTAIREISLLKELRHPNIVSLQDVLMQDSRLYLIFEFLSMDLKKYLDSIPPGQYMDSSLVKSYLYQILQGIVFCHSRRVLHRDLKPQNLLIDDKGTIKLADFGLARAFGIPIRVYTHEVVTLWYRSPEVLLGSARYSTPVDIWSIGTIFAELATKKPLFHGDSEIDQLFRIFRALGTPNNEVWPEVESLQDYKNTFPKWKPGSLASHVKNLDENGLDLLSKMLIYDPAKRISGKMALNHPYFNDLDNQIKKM
# Sequence of Casein kinase I isoform gamma-1 (Homo sapiens) (Q9HCP0 whole entry, looked up, canonical isoform): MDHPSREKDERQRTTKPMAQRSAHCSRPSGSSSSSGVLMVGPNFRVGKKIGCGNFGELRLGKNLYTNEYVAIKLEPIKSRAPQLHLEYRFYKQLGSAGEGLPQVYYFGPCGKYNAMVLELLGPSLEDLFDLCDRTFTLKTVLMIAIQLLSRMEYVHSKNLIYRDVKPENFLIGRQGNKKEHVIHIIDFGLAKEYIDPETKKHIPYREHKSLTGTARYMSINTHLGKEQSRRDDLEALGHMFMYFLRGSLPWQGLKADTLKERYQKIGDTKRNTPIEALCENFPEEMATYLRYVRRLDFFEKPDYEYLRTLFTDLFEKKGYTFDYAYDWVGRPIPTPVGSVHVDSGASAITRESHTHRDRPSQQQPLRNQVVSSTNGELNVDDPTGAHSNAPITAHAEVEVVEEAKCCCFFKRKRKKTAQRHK
# Sequence of Casein kinase I isoform gamma-3 (Homo sapiens) (Q9Y6M4 whole entry, looked up, canonical isoform): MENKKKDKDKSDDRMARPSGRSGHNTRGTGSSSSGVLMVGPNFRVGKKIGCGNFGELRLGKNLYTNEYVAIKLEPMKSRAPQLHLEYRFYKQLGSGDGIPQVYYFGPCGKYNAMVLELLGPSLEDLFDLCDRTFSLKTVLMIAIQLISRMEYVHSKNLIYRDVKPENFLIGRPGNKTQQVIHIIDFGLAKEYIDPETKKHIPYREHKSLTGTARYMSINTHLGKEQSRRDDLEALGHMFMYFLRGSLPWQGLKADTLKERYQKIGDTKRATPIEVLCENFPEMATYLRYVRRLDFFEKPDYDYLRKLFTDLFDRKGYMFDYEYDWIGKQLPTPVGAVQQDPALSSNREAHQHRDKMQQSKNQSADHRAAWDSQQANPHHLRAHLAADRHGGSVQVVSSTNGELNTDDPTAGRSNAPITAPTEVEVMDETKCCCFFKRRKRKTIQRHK
Compound,inhibition [1] [%],inhibition [2] [%],inhibition [3] [%],inhibition [4] [%],inhibition [5] [%],inhibition [6] [%],inhibition [7] [%],inhibition [8] [%],inhibition [9] [%],inhibition [10] [%],inhibition [11] [%],inhibition [12] [%],inhibition [13] [%],inhibition [14] [%],inhibition [15] [%],inhibition [16] [%],inhibition [17] [%],inhibition [18] [%],inhibition [19] [%],inhibition [20] [%]
Nc1nc(-c2cccc(Cl)c2)c(-c2ccc3ncccc3n2)s1,4.37,7.29,12.9,3.52,6.73,1.48,5.89,5.14,16.6,4.46,13.7,6.72,24.7,0.61,2.18,1.23,0.95,3.69,4.47,2.24
Cc1ccc(O)cc1Nc1ccnc2cc(-c3ccccn3)ccc12,6.68,3.87,3.16,1.09,-1.1,3.78,12.5,4.65,11,2.73,6.53,4.03,6.72,0.02,1.83,0.84,6.62,3.98,4.84,1.95
CCCN1CCC(c2ccc(Nc3nc(Nc4cc(F)ccc4C(N)=O)c4cc[nH]c4n3)c(OC)c2)CC1,10.2,82.4,94.8,63.3,91.1,31.9,67.5,23.7,72.1,20.9,72.7,35.4,79.8,1.73,6.31,1.78,0.94,7.06,11.8,4.1
NC(=O)c1sc(-n2cnc3ccc(C(F)(F)F)cc32)cc1OCc1ccccc1Br,2.04,3.44,3.86,2.62,2.38,0.93,2.88,3.36,3.78,3.03,4.58,1.35,2.37,-0.53,1.01,1.25,1.52,1.94,3.25,1.2
Cc1ccc2c(-c3ccnc(Nc4ccccc4)n3)c(-c3ccc(F)cc3)nn2n1,2.79,2.68,0.03,2.66,-2.67,33.6,70.7,5.48,32,5.54,36.6,7.8,51.5,-0.23,1.56,2.27,0.79,2.35,5.57,2.45
c1cc(-c2cnn3nc(N4CCOCC4)ccc23)nc(NC2CC2)n1,6.36,2.66,5.12,0.16,-3.76,5.43,15.8,3.42,8.05,3.35,10.4,2.89,8.91,2.3,21.7,6.45,50.7,9.31,43.2,2.41
CC1=C(C(=O)Nc2cc(Cl)c3[nH]ncc3c2)C(c2ccc(C(F)(F)F)cc2)CC(=O)N1 (stereo not given),3.48,3.52,3.9,2.37,1.37,1.86,2.49,2.91,3.25,2.31,3.61,1.59,2.92,-0.73,1.81,-0.94,9.38,2.4,7.57,2.08
